For three compounds, outcome and AC50 results are on record in PubChem BioAssay (EPA / NIEHS).

Holding throughout (conditions): mRNA level, 48 h; actives raise or lower the signal
Read-out in one test: CYP2C9 (gene 1559)
Briefly: LTEA_HepaRG_CYP2C9: Life Technologies and Expression Analysis (LTEA) Assay for CYP2C9 using HepaRG (AID 2283484). An outline of the steps:
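Eight-point concentration-response (highest 100 uM, half-log dilutions) in HepaRG cells for 48 h; CYP2C9 expression by qRT-PCR normalized to ACTB, GAPDH, POLR2A. Bidirectional fit, DMSO baseline.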

Read-out in a further test: CYP2E1 (gene 1571)
Briefly: LTEA_HepaRG_CYP2E1: Life Technologies and Expression Analysis (LTEA) Assay for CYP2E1 using HepaRG (AID 2283485). The method in brief:
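Assay uses 48 h exposure of HepaRG hepatic cells, eight concentrations to 100 uM. Expression of CYP2E1 is quantified by TaqMan qRT-PCR with ACTB, GAPDH and POLR2A normalization; curves fitted in both directions relative to vehicle.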

Read-out in another test: CYP4A11 (gene 1579)
The experiment in a line: LTEA_HepaRG_CYP4A11: Life Technologies and Expression Analysis (LTEA) Assay for CYP4A11 using HepaRG (AID 2283486). An outline of the steps:
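CYP4A11 transcript levels were quantified by TaqMan qRT-PCR after HepaRG human liver cells were treated for 48 hours with test chemicals (top 100 uM, half-log dilutions, 0.5% DMSO). Gain or loss of signal was fitted relative to DMSO.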

Read-out in test [1]: Cytochrome P450 3A4 (Homo sapiens) (UniProt P08684)
The experiment in a line: LTEA_HepaRG_CYP3A4: Life Technologies and Expression Analysis (LTEA) Assay for CYP3A4 using HepaRG (AID 2283487). The method in brief:
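CYP3A4 transcript measured by TaqMan qRT-PCR and normalized to three housekeeping genes after 48 h chemical exposure of human HepaRG cells. Top concentration 100 uM, half-log steps, 0.5% DMSO vehicle; gain or loss fitted against DMSO baseline.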

Read-out in test [2]: DNA damage-inducible transcript 3 (DDIT3), DDIT3 (gene 1649)
Briefly: LTEA_HepaRG_DDIT3: Life Technologies and Expression Analysis (LTEA) Assay for DNA damage-inducible transcript 3 (DDIT3) using HepaRG (AID 2283488). The method in brief: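 Eight-point concentration-response (100 uM highest, half-log dilutions) in HepaRG, 48 h, duplicate wells. Endpoint: qRT-PCR mRNA, normalized (ACTB, GAPDH, POLR2A), bidirectional fitting with DMSO as baseline.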

Read-out in test [3]: Pro-epidermal growth factor (Homo sapiens) (UniProt P01133)
The experiment in a line: LTEA_HepaRG_EGF: Life Technologies and Expression Analysis (LTEA) Assay for Epidermal growth factor (EGF) using HepaRG (AID 2283489). The method in brief: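 qRT-PCR readout of EGF transcript after 48 h chemical exposure of HepaRG cells; eight concentrations from 100 uM down in half-log steps, duplicate wells, 0.5% DMSO vehicle. Bidirectional curve fitting against DMSO baseline.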

Read-out in test [4]: Early growth response protein 1 (EGR1) transcription factor, EGR1 (gene 1958)
The experiment in a line: LTEA_HepaRG_EGR1: Life Technologies and Expression Analysis (LTEA) Assay for Early growth response protein 1 (EGR1) transcription factor using HepaRG (AID 2283490). An outline of the steps: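 EGR1 expression change in human HepaRG after 48 h chemical exposure, assessed by housekeeping-normalized qRT-PCR; concentration-response up to 100 uM, fitted in both directions against DMSO controls.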

Read-out in test [5]: Ezrin (EZR), EZR (gene 7430)
The experiment in a line: LTEA_HepaRG_EZR: Life Technologies and Expression Analysis (LTEA) Assay for Ezrin (EZR) using HepaRG (AID 2283491). The method in brief: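 HepaRG, 48 h chemical exposure, 8-pt half-log series from 100 uM, 0.5% DMSO vehicle, duplicates. Read-out: EZR mRNA by TaqMan qRT-PCR (Fluidigm array), housekeeping-normalized; bidirectional curve fit vs DMSO baseline.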

Read-out in test [6]: Cytochrome P450 3A7 (Homo sapiens) (UniProt P24462)
Briefly: LTEA_HepaRG_CYP3A7: Life Technologies and Expression Analysis (LTEA) Assay for CYP3A7 using HepaRG (AID 2283492). An outline of the steps: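 CYP3A7 transcript levels were read by TaqMan qRT-PCR on Fluidigm arrays after 48 h chemical exposure of human HepaRG cells, with housekeeping-gene normalisation. Eight half-log concentrations up to 100 uM in 0.5% DMSO were tested in duplicate.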

Read-out in a further test: CYP3A5 (gene 1577)
The experiment in a line: LTEA_HepaRG_CYP3A5: Life Technologies and Expression Analysis (LTEA) Assay for CYP3A5 using HepaRG (AID 2283493). The method in brief: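 Readout was CYP3A5 mRNA by qRT-PCR. HepaRG cultures were exposed for 48 h in serum-free induction medium to chemicals at up to 100 uM, and responses were fitted in both directions relative to DMSO vehicle.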

Read-out in test [7]: Fatty Acid-Binding Protein 1 (FABP1), FABP1 (gene 2168)
The experiment in a line: LTEA_HepaRG_FABP1: Life Technologies and Expression Analysis (LTEA) Assay for Fatty Acid-Binding Protein 1 (FABP1) using HepaRG (AID 2283494). An outline of the steps:
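Values reflect bidirectional concentration-response fitting of FABP1 mRNA change against 0.5% DMSO controls. Human HepaRG cultures received eight half-log doses (top 100 uM) for 48 h; expression quantified by TaqMan qRT-PCR with housekeeping-gene normalization.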

Read-out in test [8]: Cytochrome P450 4A22 (Homo sapiens) (UniProt Q5TCH4)
Briefly: LTEA_HepaRG_CYP4A22: Life Technologies and Expression Analysis (LTEA) Assay for Cytochrome P450 4A22 (CYP4A22) using HepaRG (AID 2283495). An outline of the steps:
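HepaRG, 48 h post-plating -> serum-free induction medium; dosed 48 h, duplicate, 8 conc. (100 uM top, half-log), 0.5% DMSO. Readout: CYP4A22 mRNA by qRT-PCR, ACTB/GAPDH/POLR2A normalization; gain/loss fit relative to DMSO.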

Read-out in test [9]: Cytochrome P450 7A1 (Homo sapiens) (UniProt P22680)
The experiment in a line: LTEA_HepaRG_CYP7A1: Life Technologies and Expression Analysis (LTEA) Assay for Cytochrome P450 7A1 (CYP7A1) using HepaRG (AID 2283496). The method in brief:
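Using 0.5% DMSO as vehicle and baseline, chemicals were tested in duplicate over an 8-point range from 100 uM on HepaRG cells for 48 h; qRT-PCR signals were normalised to ACTB, GAPDH and POLR2A.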

Read-out in test [10]: Glutathione S-Transferase (GSTA2), GSTA2 (gene 2939)
The experiment in a line: LTEA_HepaRG_GSTA2: Life Technologies and Expression Analysis (LTEA) Assay for Glutathione S-Transferase (GSTA2) using HepaRG (AID 2283497). The method in brief: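 Oxidative-stress marker GSTA2 is quantified by TaqMan qRT-PCR in HepaRG cultures treated 48 h across an eight-point range to 100 uM. Expression is normalized to endogenous controls and compared with 0.5% DMSO vehicle.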

Read-out in test [11]: Glutamate-cysteine ligase catalytic (GCLC), GCLC (gene 2729)
Briefly: LTEA_HepaRG_GCLC: Life Technologies and Expression Analysis (LTEA) Assay for Glutamate-cysteine ligase catalytic (GCLC) using HepaRG (AID 2283498). An outline of the steps:
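Oxidative-stress marker GCLC is measured as mRNA change in human HepaRG liver cells after 48 h chemical treatment in 0.5% DMSO, eight concentrations from 100 uM. Activity is fitted bidirectionally against vehicle.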

Read-out in test [12]: growth arrest and DNA damage 45 (GADD45G), GADD45G (gene 10912)
The experiment in a line: LTEA_HepaRG_GADD45G: Life Technologies and Expression Analysis (LTEA) Assay for growth arrest and DNA damage 45 (GADD45G) using HepaRG (AID 2283499). The method in brief: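 HepaRG, 48 h exposure, top 100 uM, half-log 8-point series, 0.5% DMSO vehicle, duplicates. Readout: GADD45G transcript by qRT-PCR (Fluidigm array), housekeeping-normalised (ACTB/GAPDH/POLR2A). Bidirectional curve fit vs DMSO baseline.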

Read-out in test [13]: Glutamate-cysteine ligase regulatory (GCLM), GCLM (gene 2730)
Briefly: LTEA_HepaRG_GCLM: Life Technologies and Expression Analysis (LTEA) Assay for Glutamate-cysteine ligase regulatory (GCLM) using HepaRG (AID 2283500). The method in brief: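 In this multiplexed HepaRG gene-expression assay, GCLM mRNA change after 48 h treatment (8 concentrations, max 100 uM) was scored against DMSO by bidirectional curve fitting.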

Read-out in test [14]: Heat shock 70 kDa protein 1 (HSPA1A), gene 3303
Briefly: LTEA_HepaRG_HSPA1A: Life Technologies and Expression Analysis (LTEA) Assay for Heat shock 70 kDa protein 1 (HSPA1A) using HepaRG (AID 2283502). The method in brief:
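An oxidative-stress marker readout: HepaRG cells treated 48 h in duplicate with an eight-point series (highest 100 uM) had HSPA1A mRNA quantified by TaqMan qRT-PCR. Activity was fitted in both directions using 0.5% DMSO as baseline.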

Read-out in test [15]: Hypoxia-inducible factor 1-alpha (Homo sapiens) (UniProt Q16665)
Briefly: LTEA_HepaRG_HIF1A: Life Technologies and Expression Analysis (LTEA) Assay for Hypoxia-inducible factor 1 (HIF1A) Trancription factor using HepaRG (AID 2283503).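 Further: HIF1A transcript by TaqMan qRT-PCR normalized to ACTB GAPDH and POLR2A.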 An outline of the steps:
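Gain- or loss-of-signal HIF1A mRNA changes are fitted against a DMSO baseline. HepaRG cultures receive eight concentrations, highest 100 uM, for 48 h in serum-free induction medium with 0.5% DMSO.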

Read-out in test [16]: Glutathione S-transferase M3 (GSTM3), GSTM3 (gene 2947)
The experiment in a line: LTEA_HepaRG_GSTM3: Life Technologies and Expression Analysis (LTEA) Assay for Glutathione S-transferase M3 (GSTM3) using HepaRG (AID 2283501). The method in brief: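 qRT-PCR read-out of GSTM3 transcript, normalized to three housekeeping genes, from human HepaRG cells after 48 h chemical exposure. Eight-point half-log series, top 100 uM, 0.5% DMSO vehicle; gain or loss fitted relative to DMSO baseline.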

The AC50 is the concentration at which the activity in the assay is half-maximal.

Calls of active or inactive are those of the source. How the source made its calls: active means hit-call score of the fitted dose curve at least 0.9, where 1 is the maximum; inactive means score below 0.9.

Cytochrome P450 3A7 (Homo sapiens), sequence (P24462 whole entry, looked up): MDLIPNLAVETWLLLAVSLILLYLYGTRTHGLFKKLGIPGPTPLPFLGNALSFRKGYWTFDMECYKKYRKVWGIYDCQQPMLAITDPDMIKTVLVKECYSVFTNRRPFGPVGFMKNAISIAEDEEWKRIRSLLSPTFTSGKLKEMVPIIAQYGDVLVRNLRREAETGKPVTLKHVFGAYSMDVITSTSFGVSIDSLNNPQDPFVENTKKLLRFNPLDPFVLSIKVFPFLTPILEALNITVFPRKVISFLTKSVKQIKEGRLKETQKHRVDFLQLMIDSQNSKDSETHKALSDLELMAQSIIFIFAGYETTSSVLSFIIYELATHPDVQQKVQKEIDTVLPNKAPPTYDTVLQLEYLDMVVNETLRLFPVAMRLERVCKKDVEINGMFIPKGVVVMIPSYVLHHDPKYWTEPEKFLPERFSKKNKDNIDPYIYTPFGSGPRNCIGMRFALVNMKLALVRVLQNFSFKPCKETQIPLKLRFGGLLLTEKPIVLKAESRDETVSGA
Hypoxia-inducible factor 1-alpha (Homo sapiens), sequence (Q16665 whole entry, looked up): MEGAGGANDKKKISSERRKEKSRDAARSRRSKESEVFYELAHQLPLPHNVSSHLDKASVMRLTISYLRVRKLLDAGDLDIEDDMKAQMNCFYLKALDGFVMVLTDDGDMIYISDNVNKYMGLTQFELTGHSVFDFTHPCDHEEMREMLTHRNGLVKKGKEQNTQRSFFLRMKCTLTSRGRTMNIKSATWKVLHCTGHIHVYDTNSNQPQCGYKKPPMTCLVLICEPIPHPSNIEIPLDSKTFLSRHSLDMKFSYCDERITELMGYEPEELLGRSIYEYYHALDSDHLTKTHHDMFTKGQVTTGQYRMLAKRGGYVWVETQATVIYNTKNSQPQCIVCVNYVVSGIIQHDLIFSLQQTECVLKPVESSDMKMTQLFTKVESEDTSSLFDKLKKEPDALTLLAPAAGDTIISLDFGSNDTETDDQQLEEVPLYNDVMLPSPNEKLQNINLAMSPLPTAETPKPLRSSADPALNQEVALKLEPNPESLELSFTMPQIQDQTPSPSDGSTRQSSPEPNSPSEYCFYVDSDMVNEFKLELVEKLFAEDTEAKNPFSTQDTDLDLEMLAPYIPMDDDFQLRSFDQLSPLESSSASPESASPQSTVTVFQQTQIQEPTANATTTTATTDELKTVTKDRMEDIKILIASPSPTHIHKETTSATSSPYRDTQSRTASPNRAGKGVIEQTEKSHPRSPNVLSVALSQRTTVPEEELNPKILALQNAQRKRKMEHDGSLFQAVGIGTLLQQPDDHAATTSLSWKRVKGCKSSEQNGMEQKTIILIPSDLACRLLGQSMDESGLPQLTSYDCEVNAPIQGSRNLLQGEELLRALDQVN
Cytochrome P450 3A4 (Homo sapiens), sequence (P08684 whole entry, looked up): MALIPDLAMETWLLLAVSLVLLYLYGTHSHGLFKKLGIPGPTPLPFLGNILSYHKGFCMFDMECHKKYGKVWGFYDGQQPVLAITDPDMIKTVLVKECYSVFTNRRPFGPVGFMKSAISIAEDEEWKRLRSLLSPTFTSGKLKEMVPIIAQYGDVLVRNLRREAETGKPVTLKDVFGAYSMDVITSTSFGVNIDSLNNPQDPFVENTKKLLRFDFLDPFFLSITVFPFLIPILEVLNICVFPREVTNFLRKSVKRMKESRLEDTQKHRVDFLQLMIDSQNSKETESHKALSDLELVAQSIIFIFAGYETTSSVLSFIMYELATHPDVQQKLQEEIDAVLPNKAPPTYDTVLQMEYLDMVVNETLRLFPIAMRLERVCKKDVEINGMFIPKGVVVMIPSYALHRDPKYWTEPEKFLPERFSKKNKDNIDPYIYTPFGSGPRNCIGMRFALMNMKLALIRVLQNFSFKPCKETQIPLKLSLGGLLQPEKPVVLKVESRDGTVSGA

Regarding `CNC(=O)Oc1cccc2c1OC(C)(C)C2`, the compound was called inactive (in the test with CYP2C9 (gene 1559); with CYP4A11 (gene 1579); in test [2]; in [3]; in test [4]; in [5]). Further, the compound was called inactive (with CYP3A5 (gene 1577); in test [8]; in test [10]; in test [11]; in test [12]; in test [13]). The compound was called inactive in test [14] and in test [15]. Also, the AC50 was 23.7 µM (active) with CYP2E1 (gene 1571); 6.81 µM (active) in test [1]; 7.32 µM (active) in [6]; 3.45 µM (active) in [7]; 9.92 µM (active) in test [9].

Regarding `CC(C)COC(=O)c1ccccc1C(=O)OCC(C)C`, the compound was called inactive (with CYP2C9 (gene 1559); with CYP2E1 (gene 1571); with CYP4A11 (gene 1579); in [1]; in [2]; in test [3]). Besides, the compound was called inactive (in [4]; in test [5]; in test [6]; with CYP3A5 (gene 1577); in test [7]; in test [8]). Also, the outcome in test [9], in test [10], in [11], in test [12], in [13] and in test [16] was inactive. The compound was classed as inactive in test [14] and in test [15].

Take `CCC12COCN1COC2`: the compound was classed as inactive (with CYP2C9 (gene 1559); with CYP2E1 (gene 1571); with CYP4A11 (gene 1579); in test [1]; in test [2]; in test [3]). Further, the call (in test [4]; in [5]; in test [6]; in the test with CYP3A5 (gene 1577); in [7]; in test [8]) was inactive. Also, the compound was classed as inactive in [9], in [10], in test [11], in test [12], in test [13] and in [14]. In addition, the outcome in test [15] was inactive.
